Screening results (PubChem BioAssay)
GPR151 activ – activators of human GPR151. PathHunter beta-arrestin GPR151 cells, luminescence. Q8TDV0. activation, % at 11.2 µM. 650,000 tested, 1% active; in the data active means activation above about 4.9%
Target sequence (Q8TDV0 whole entry, looked up): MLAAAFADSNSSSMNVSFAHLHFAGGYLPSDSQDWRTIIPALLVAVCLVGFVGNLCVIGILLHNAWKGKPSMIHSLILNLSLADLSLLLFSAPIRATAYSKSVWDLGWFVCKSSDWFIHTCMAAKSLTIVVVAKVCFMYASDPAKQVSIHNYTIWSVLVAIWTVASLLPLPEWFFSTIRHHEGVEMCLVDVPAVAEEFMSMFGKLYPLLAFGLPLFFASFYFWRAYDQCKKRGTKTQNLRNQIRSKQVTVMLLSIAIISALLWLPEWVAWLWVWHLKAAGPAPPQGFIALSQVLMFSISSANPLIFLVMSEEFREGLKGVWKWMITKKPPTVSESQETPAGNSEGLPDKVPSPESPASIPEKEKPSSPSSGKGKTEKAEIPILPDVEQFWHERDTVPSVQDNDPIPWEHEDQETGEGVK
MITF inh – human MITF inhibition, primary screen; AlphaScreen MITF homodimerization, bead proximity signal; inhibition, % at 2.6 µM; 650,000 tested, 0.91% active; O75030; AID 1259374; in the data active means inhibition above about 50%
FBW7 activator – human FBW7 E3 ligase activation, primary screen | Q969H0 | AlphaScreen FBW7–phospho-cyclin E peptide binding, activator screen | normalized activity (activation), % at 26.1 µM | 650,000 tested, 0.13% active | AID 1259310; in the data active means normalized activity above about 1.9%;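 further: purified mutant Fbw7 with reduced substrate affinity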
TEAD-YAP block – TEAD-YAP interaction inhibition; HEK-TIYL cells, TEAD-Gal4/YAP UAS-luciferase luminescence; inhibition, % at 9.12 µM; 640,000 tested, 1.4% active; in the data active means inhibition above about 32%
GPR151 confirm – human GPR151 activation, confirmation screen. shares compounds with GPR151 activ. GPR151 PathHunter beta-arrestin cells, luminescence, 90 min; % of EA-reagent control over plate median. activation, % at 11.2 µM. 6,700 tested, under 10 active;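 active means mean percent activation across replicates above the confirmation screen cutoff of 4.91%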
GPR119 counter – activates human GPR119 in a GPR151 counter-screen | shares compounds with GPR151 activ | activation, % at 11.2 µM | 6,700 tested, 0.3% active | GPR119 PathHunter beta-arrestin cells, luminescence, 90 min; 0 = compound-well median, 100 = enzyme-acceptor control | AID 1508611;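 active means mean percent activation in the counterscreen above 29.09%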;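 further: counterscreen on off-target GPR119 to flag nonselective hits from the GPR151 activator screen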
Numbers stand for hits; - = inactive; . = no result shown; ! = a repeat was not active. This is a sample that favours compounds with a hit; in the whole collection about 3.5% have one here.

SMILES	GPR151 activ	MITF inh	FBW7 activator	TEAD-YAP block	GPR151 confirm	GPR119 counter
CC1=C(C(=O)O)N2C(=O)[C@@H](NC(=O)C(N)C3=CCC=CC3)[C@H]2SC1 (some centres not stated)	8.4!	-	-	-	-	-
Cn1c(CNc2ccc(O)cc2)nc2ccccc21	-	-	-	-	.	.
CCCN1C(=O)C2(/C(=C(\O)c3ccccc3)C(=O)C(=O)N2CCCOC)c2ccccc21 (configuration not stated)	-	-	-	-	.	.
CN1CCN(CCCNC(=O)CCCNC(=O)Cn2cnc3sc4c(c3c2=O)CCCC4)CC1	6.0	-	-	-	-	-
N#Cc1cc(C(=O)c2cc(F)ccc2O)cn(C2CC2)c1=O	5.9	-	-	-	-	-
Cc1ccc(OCC(=O)OCC(=O)c2ccccc2)cc1C	10	-	-	-	-	-
Cc1cccc(C)c1NC(=O)c1nccnc1C(=O)O	-	-	-	-	.	.
CCCCCn1c(SCC(=O)OCC)nc2cc(C(=O)NC3CCCCC3)ccc2c1=O	5.4	-	-	-	-	-
O=S(=O)(/C=C/c1ccccc1)N1CCCC(N2CCN(c3ccccc3)CC2)C1 (configuration not stated)	5.6	-	-	-	-	-
Cc1cc(S(=O)(=O)NCc2ccncc2)c(C)cc1Br	-	-	-	-	.	.
COc1cc(OC)c(C(=O)OCC#N)cc1OC	5.7	-	-	-	-	-
S=C(Nc1ccc2c(c1)OCO2)N1CCN(c2ncccn2)CC1	6.6	-	-	-	-	-
CCOc1ccccc1N1CCN(C(=O)Nc2ccc(OC)c(OC)c2)CC1	7.8	-	-	-	-	-
O=C(Nc1cccc2ncccc12)C12CC3CC(CC(C3)C1)C2	-	-	-	-	.	.
COc1ccc(-c2[nH]ncc2CN[C@@H]2C[C@@H](C(=O)NC(C)C)N(Cc3ccccc3)C2)cc1	5.7	-	-	-	-	-
COc1ccccc1C(=O)N1CCN(Cc2ccccc2[N+](=O)[O-])CC1	-	-	-	-	.	.
COc1ccc(COC(=O)C2=C(C)NC(=O)NC2c2ccc(C)cc2)cc1 (configuration not stated)	-	-	-	-	.	.
O=C1Nc2ccccc2N(O)N1c1cccc(Br)c1	7.7	-	-	-	-	-
CSCCC(=O)N1CCCC(C(=O)Nc2ccc(-c3cccc(F)c3)cc2)C1 (configuration not stated)	-	-	-	-	.	.
O=C1CCCN1CCCNc1cc(Cl)ncn1	-	-	-	-	.	.
Cc1cccc(NC(=O)C2CCCN(S(=O)(=O)c3ccc4c(c3)oc(=O)n4C)C2)c1 (configuration not stated)	-	-	-	-	.	.
Cc1ccc2nc(N(CCCn3ccnc3)C(=O)c3ccc(F)cc3)sc2c1	-	-	-	-	.	.
CN(C)c1ccc(NC(=O)CN2C(=O)C3CCCCN3C(=O)c3ccccc32)cc1 (configuration not stated)	-	-	-	-	.	.
O=S(=O)(Nc1ccc(-c2nc3ccccc3[nH]2)cc1)c1ccc(-n2cccn2)cc1	5.8	-	-	-	-	-
CCN(CC)C(=O)C1CCCN(Cc2cccc([N+](=O)[O-])c2)C1 (configuration not stated)	-	-	-	-	.	.
SMILES	GPR151 activ	MITF inh	FBW7 activator	TEAD-YAP block	GPR151 confirm	GPR119 counter
CCOC(=O)N1CCc2c(sc(NCc3ccc(N(C)C)cc3)c2C(=O)Nc2cc(OC)ccc2OC)C1	-	-	-	-	.	.
COC(=O)c1ccc2c(=O)n(Cc3ccc(C(=O)NC4CCCCCC4)cc3)c(=S)[nH]c2c1	6.0	-	-	-	-	-
COC(=O)c1c(NC(=O)c2ccc(S(=O)(=O)N(C)C)cc2)sc2c1CCN(C(C)=O)C2	-	-	-	-	.	.
COC(=O)c1c(OCCc2ccccc2F)cc(=O)n2c1CCN(C(C)=O)CC2	-	-	-	-	.	.
COc1ccc(NC(=O)Nc2c3c(nn2C(C)(C)C)CSC3)cc1	5.5	-	-	-	-	-
O=C(NCCN1CCOCC1)c1nn2c(c1Cl)NC(c1ccco1)CC2C(F)(F)F (configuration not stated)	5.7	-	-	-	-	-
CCOc1ccccc1-n1c(SCC(=O)NCc2ccccc2)nnc1-c1ccncc1	-	-	-	-	.	.
Cc1cc2nc3s/c(=C/c4cc5c(cc4[N+](=O)[O-])OCO5)c(=O)n3c2cc1C	-	-	-	-	.	.
COc1ccc(N2C(=O)N(Cc3ccccc3)c3ccccc3S2(=O)=O)cc1	-	-	-	-	.	.
C#C[C@]1(OC(C)=O)CC[C@H]2[C@@H]3CCC4=CC(=O)CC[C@@H]4[C@H]3CCC21C (some centres not stated)	9.3	-	-	.	-	-
CCC(=O)N1c2ccccc2-c2nnc(SC)nc2OC1c1ccc(OC)cc1 (configuration not stated)	5.6	-	-	-	-	-
CC(C)c1ccc(NC(=O)C(c2ccccc2)N(C)C(=O)c2ccc(=O)[nH]c2)cc1 (configuration not stated)	8.7	-	-	-	-	-
O=C(COc1ccc(Br)cc1)N(c1ccccc1)C1C=CS(=O)(=O)C1 (configuration not stated)	6.3	-	-	-	-	-
COc1ccc(NC(=O)COc2ccc(C)cc2C)c(OC)c1	7.9	-	-	-	-	-
Cc1cc(C(=O)COC(=O)c2cccc(NS(C)(=O)=O)c2)c(C)n1-c1ccccc1	-	-	-	-	.	.
CSc1nc2ccc(NC(=O)Cn3cnc4ccccc4c3=O)cc2s1	5.9	-	-	-	-	-
O=C(NC1CC1)c1cc(=O)[nH]c2ccc(Br)cc12	6.2	-	-	-	-	-
Cc1ccc(CNC(=O)COc2ccccc2C)cc1	7.4	-	-	-	-	-
Cc1ccccc1NC(=O)c1ccc(C)c(S(=O)(=O)Nc2ccc(I)cc2C)c1	-	-	-	-	.	.
CCCCOc1ccc(C(=O)NCc2ccc(C(C)(C)C)cc2)cc1	-	-	-	-	.	.
COC(=O)c1cc(Nc2ccccc2OC)c2cc(Cl)ccc2n1	-	-	-	-	.	.
Cc1cc(C)c2c3c(sc2n1)C1(CCOCC1)C(C#N)=C(N)O3	-	-	-	-	.	.
O=C(CCC(=O)OCc1ccc([N+](=O)[O-])cc1)OCc1ccc([N+](=O)[O-])cc1	5.5	-	-	-	-	-
COc1cccc(CNc2cccc(F)c2)c1OC	-	-	-	-	.	.
COc1ccnc(Cn2nc(C)c3cccn3c2=O)c1OC	6.1	-	-	-	-	-
SMILES	GPR151 activ	MITF inh	FBW7 activator	TEAD-YAP block	GPR151 confirm	GPR119 counter
FC(F)(F)c1ccc(Cn2cnc3c(NCc4cccc(C(F)(F)F)c4)nc(Nc4nccc5ccccc45)nc32)cc1	5.6	-	-	-	-	-
COc1ccc(C=O)cc1CSc1ccccn1	5.3	-	-	-	-	-
Cc1noc(/C=C/c2cccs2)c1S(=O)(=O)N1CCCC(C(=O)N2CCCCC2)C1 (configuration not stated)	5.0	-	-	-	-	-
CCOc1ccc(N2C(=O)c3ccc(Oc4ccc(NC(=O)CSc5ccc(Cl)cc5)cc4)cc3C2=O)cc1	-	-	-	-	.	.
CCOC(=O)CC(=O)N1CCc2nc(-c3cccnc3)nc(N3CCCCCC3)c2C1	7.1	-	-	-	-	-
O=C(c1ccc(CS(=O)(=O)Cc2ccc(F)cc2)o1)N1CCCCC1	5.3	-	-	-	-	-
Clc1nc(NCc2ccccc2)c2ncn(-c3ccccc3)c2n1	5.0	-	-	-	-	-
